Among the data in PubChem BioAssay AID588391 (Broad Institute, 2011) are inhibition values, retold here.

In all, about 350,000 compounds went through this assay and about 180 (0.051%) were called active. The full list was thinned out, with actives kept by preference. A number with no mark means an inactive call.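 Rule for the calls: active = mean inhibition across replicates of 30% or more, whatever share of single replicates reach that level; inconclusive = mean inhibition below 30% while every single replicate reaches 30%; inactive = the rest.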

Sequence of Protein disulfide-isomerase (Homo sapiens) (P07237 whole entry, looked up): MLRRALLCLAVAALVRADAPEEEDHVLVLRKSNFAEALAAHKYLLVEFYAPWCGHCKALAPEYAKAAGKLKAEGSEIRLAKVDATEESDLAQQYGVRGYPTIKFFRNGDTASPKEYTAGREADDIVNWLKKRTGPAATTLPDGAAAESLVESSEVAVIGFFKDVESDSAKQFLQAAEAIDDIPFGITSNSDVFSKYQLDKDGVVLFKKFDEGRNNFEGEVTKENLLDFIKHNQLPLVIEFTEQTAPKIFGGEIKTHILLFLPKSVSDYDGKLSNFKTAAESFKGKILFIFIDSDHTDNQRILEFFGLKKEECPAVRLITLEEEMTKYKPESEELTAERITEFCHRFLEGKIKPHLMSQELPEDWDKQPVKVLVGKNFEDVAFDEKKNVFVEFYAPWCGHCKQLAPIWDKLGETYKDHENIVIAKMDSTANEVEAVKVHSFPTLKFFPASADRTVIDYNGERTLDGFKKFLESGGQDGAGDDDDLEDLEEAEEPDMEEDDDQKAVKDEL

This experiment addresses Protein disulfide-isomerase (Homo sapiens) (UniProt P07237). Nature of the experiment: blockers of PDI-driven insulin aggregation – biochemical, turbidity, single point, plate reader, primary screen (AID 588391).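 Note: absorbance from insulin aggregation driven by PDI reduction with DTT.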 The following applies: A650, 90 min, at 10 µM, stronger effect = higher value.
On to `O=C(/C=C/c1ccc(Cl)cc1)N1CCN(c2ccccc2[N+](=O)[O-])CC1`, for which the inhibition was -3.05%.

In the case of `CC(C)Cc1ccc(-c2cc3nc(NCc4cccc(Cl)c4)ccn3n2)cc1`, the inhibition was -8.06%.

As to `CCCNC(=O)C1(C)CCN(Cc2ccc(Cl)c(Cl)c2)C1` (stereo unspecified), the inhibition was -7.24%.

As for `NC(c1csc(NC(=O)Nc2cccc(C(F)(F)F)c2)n1)C1CCCCC1` (stereo unspecified), the inhibition was 0.691%.

For the compound `CC(C)(C)CC(=O)Nc1nc(C(N)Cc2ccc(C(F)(F)F)cc2)cs1` (stereo unspecified), the inhibition is -12.3%.

`CCCc1ccc(C(O)c2ncc(-c3cccc(OC)c3)[nH]2)cc1` (stereo unspecified): the inhibition is -4.13%.

For `CCc1nc2ccc(C(=O)NCc3ccc(OC)cc3)cn2c1N(CC)Cc1cccc(Br)c1`, the inhibition is 19.2%.

Regarding `O=C(CCc1n[nH]c(=O)[nH]c1=O)N/N=C/c1ccc(Br)o1`, the inhibition is 2.19%.

Regarding `Cc1cccc(CNC(=O)c2sc(=O)n(Cc3ccccc3C)c2C)c1`, the inhibition is -13.7%.

Regarding `COc1ccc(C(=O)N2CCCCC2c2cc(C(=O)Nc3ccccc3)no2)cc1` (stereo unspecified), the inhibition was -4.91%.

For the compound `CC(=O)Nc1ccc(-c2ccnc3c2CC(C(=O)NC(C)C)O3)cc1` (stereo unspecified), the inhibition was -7.94%.

`CCCOc1ccc(F)cc1-c1cc(C(=O)NCc2ccc(F)cc2)[nH]n1`: the inhibition is -0.369%.

Take `COc1ccc(Cl)cc1-c1cc(C(=O)Nc2cc(OC)c(OC)c(OC)c2)[nH]n1`: the inhibition is -0.731%.

`CC(=O)Nc1cc(-c2ccccc2N(C)C)cn2c(-c3ccc(F)c(Cl)c3)cnc12`: the inhibition was -1.53%.

Turning to `CS(=O)(=O)/C(C#N)=C/c1cccn1S(=O)(=O)c1ccc([N+](=O)[O-])cc1`, the inhibition was 6.24%.

Consider `COc1ccc2[nH]c3c(C)c4cc[n+](C)cc4c(C)c3c2c1`, for which the inhibition is 46.3% (active).

Regarding `O=C(Nc1ccc(Cl)c(C(F)(F)F)c1)C1Cc2c(-c3ccccc3Oc3ccccc3)ccnc2O1` (stereo unspecified), the inhibition was -5.07%.

With `COc1cccc(-c2cnc(C(O)c3ccccc3OC)[nH]2)c1` (stereo unspecified), the inhibition is 10.9%.

Take `CC1(C(=O)NS(=O)(=O)c2cccc(OC(F)F)c2)CCN1C(=O)COc1ccc(Cl)cc1` (stereo unspecified): the inhibition is -2.12%.

Take `O=C(Nc1nnc([C@H]2C[C@H](O)[C@@H](CO)O2)s1)c1cccc(Cl)c1`: the inhibition is 12.3%.

Turning to `COc1cccc(-c2cc3nc(NCCOc4ccccc4Cl)n(C)c(=O)c3s2)c1`, the inhibition is -11.2%.

For `O=C(CCC(=O)N/N=C/c1ccc(Br)o1)N/N=C/c1ccc(Br)o1`, the inhibition was -7.35%.

With `CCCNC(=O)C1(C)CCN1C(=O)Cc1ccc(-c2ccccc2)cc1` (stereo unspecified), the inhibition is 12.7%.

Turning to `NCCCNC(=S)NCCCN(Cc1ccc(Cl)cc1)c1ccc(Br)cn1`, the inhibition is 22.2%.

As to `CCCNC(=O)c1cc(C2CCCCN2S(=O)(=O)c2ccc(C#N)cc2)on1` (stereo unspecified), the inhibition was 9%.

Regarding `CC(=O)Nc1cc(-c2ccccc2F)cn2c(-c3cccc(C(F)(F)F)c3)cnc12`, the inhibition is 0.488%.

For `CC(C)Oc1cc(F)ccc1-c1cc(C(=O)Nc2cccc(Cl)c2)[nH]n1`, the inhibition was 12.1%.

For the compound `COc1ccc(S(=O)(=O)N2CCCCC2c2cc(C(=O)NCc3ccc(F)cc3)no2)cc1` (stereo unspecified), the inhibition is -0.518%.

For the compound `COc1cccc(NC(=O)C2(C)CCN2Cc2ccccc2Cl)c1` (stereo unspecified), the inhibition is 2.3%.

Turning to `O=C(NCc1ccc(F)cc1)c1cc(C2CCCCN2C(=O)c2ccccn2)on1` (stereo unspecified), the inhibition is -12%.

Turning to `COCOc1cccc(CN2CCC(C)(Oc3ccc(SC)cc3)C2)c1` (stereo unspecified), the inhibition was -14.7%.

As for `CC(C)(C(=O)N1CCC1(C)C(=O)NS(=O)(=O)c1ccc(Br)cc1)c1ccccc1` (stereo unspecified), the inhibition was -3.96%.

For the compound `CCCC(=O)N1CCC1(C)C(=O)NS(=O)(=O)c1ccc(Cl)cc1` (stereo unspecified), the inhibition was 9.48%.

As for `OC(c1ccccc1)c1nc(/C=C/c2ccc(C(F)(F)F)cc2)cs1` (stereo unspecified), the inhibition was -51.4%.

With `Cc1cc(C)n2nc(SCC(N)=O)nc2n1`, the inhibition was -1.27%.

Regarding `O=C(NCc1ccco1)c1cccc(-c2ccc3nncn3c2)c1`, the inhibition was 3.75%.

Consider `CCc1nc2c(OCCC3CCCCC3)cccn2c1N(C)C(=O)c1ccco1`, for which the inhibition was 4.27%.

In the case of `CC1(C(=O)NCc2ccc(F)c(F)c2)Cc2c(-c3ccc4c(c3)OCO4)ccnc2O1` (stereo unspecified), the inhibition was 5.69%.

For `CCOc1ccc(Cl)cc1-c1cc(C(=O)NCc2cccs2)[nH]n1`, the inhibition is 5.86%.

In the case of `CN(C)CCNC(=O)c1cccc(-c2cnc3c(NC=O)cc(-c4cccc(C(F)(F)F)c4)cn23)c1`, the inhibition was 4.96%.

As to `CC1(C(=O)NCc2ccc3c(c2)OCO3)CCN1CCc1ccccc1` (stereo unspecified), the inhibition is 3.4%.

Regarding `CC(=O)OC1CCC2C3CCC4=C(CC(F)C(=O)C4)C3CCC12C` (stereo unspecified), the inhibition is 70.6% (active).

On to `CCOC(=O)c1c(CN2CCOCC2)n(-c2ccccc2)c2ccc(O)cc12`, for which the inhibition is 27.2%.

On to `CCOC(=O)C1CCN(Cc2c(C(=O)N3CCOCC3)nc3c(C)cccn23)CC1`, for which the inhibition was -7.14%.

As to `CCOc1cc(N2CCOCC2)c(OCC)cc1NC(=O)COC(=O)[C@H](Cc1c[nH]c2ccccc12)NC(C)=O`, the inhibition is 44.5% (active).

Consider `O=C(CSc1nc2cccc(F)c2c(=O)n1-c1ccccc1)Nc1ccc2c(c1)CCC2`, for which the inhibition is -4.77%.

`Cc1cccn2c(CNCC(C)Oc3cccnc3)c(C(=O)N3CCOCC3)nc12` (stereo unspecified): the inhibition was 3.93%.

Consider `Cc1cccc(C)c1Cn1c(C)c(C(=O)NCc2cccc(Cl)c2)sc1=O`, for which the inhibition was 12.4%.

Consider `Cc1ccc(C(NC(=O)C2CCN(CCOc3ccc(Cl)cc3Cl)CC2)c2ccccn2)cc1` (stereo unspecified), for which the inhibition is 2.42%.

`CCOC(=O)c1ccc(-c2ccc3ncnc(N(C)Cc4sccc4C)c3c2)o1`: the inhibition is -3.79%.

As for `CCCS(=O)(=O)NC(=O)C1(C)CCCN(C(=O)c2cccs2)C1` (stereo unspecified), the inhibition is 5.08%.

As for `CC(C)Oc1ccc(CN2CCC2(C)C(=O)NCc2ccc(C(F)(F)F)cc2)cc1` (stereo unspecified), the inhibition was 4.17%.

On to `CC(C)Oc1cc(F)ccc1-c1cc(C(=O)Nc2ccc(F)cc2)[nH]n1`, for which the inhibition was 10.8%.

As to `CN(C)C(=O)c1cccc(-c2cnc3sc(NCc4ccc5c(c4)OCO5)nn23)c1`, the inhibition is 9.47%.

`CC1(C(=O)Nc2cccc(Oc3ccccc3)c2)CCN1Cc1ccccc1Cl` (stereo unspecified): the inhibition was 8.27%.

For the compound `CCCNC(=O)C1(C)CCCN(Cc2c(C)nn(-c3ccccc3)c2C)C1` (stereo unspecified), the inhibition is 1.08%.
